In PubChem BioAssay (NCATS):
Inconclusive results are not listed. The source made the active and inactive calls. Calls come from the whole dose curve; as a rule, active = well fitted curve in the direction sought with a large enough effect; inconclusive = small, poorly fitted or top-dose-only effect, or another doubt; inactive = no such curve, though single readings can be large; an effect the other way counts as inactive or inconclusive.

Columns and labels:
[1] = Cellular Toxicity (caspase-3) Renal Proximal Tubule (AID 667); settings: renal proximal tubule cells; at 91.7 µM (top of the series), primary cells freshly taken from rat, solvent-only wells 0%, staurosporine 100% unless noted;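 note: cells exposed to compound for 16 hours at 37 °C before detection; 0% = DMSO basal and 100% = 10 µM staurosporine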
Outline: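 Freshly isolated primary rat kidney proximal tubule cells, 1000/well, treated 16 hr at 37 °C, then Caspase-Glo 3/7 luminescence after 1 hr. Normalized to DMSO and 10 uM staurosporine; AC50 from Hill fit.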

[2] = target: Cytochrome P450 3A4 (Homo sapiens) (UniProt P08684); assay: qHTS Assay for Inhibitors and Substrates of Cytochrome P450 3A4 (AID 884); note: % is set by controls: 0 for no effect and ±100 for the full control effect; nearly all actives have a fitted effect of over 50% in size
Chain of Cytochrome P450 3A4 (Homo sapiens) (P08684 whole entry, looked up): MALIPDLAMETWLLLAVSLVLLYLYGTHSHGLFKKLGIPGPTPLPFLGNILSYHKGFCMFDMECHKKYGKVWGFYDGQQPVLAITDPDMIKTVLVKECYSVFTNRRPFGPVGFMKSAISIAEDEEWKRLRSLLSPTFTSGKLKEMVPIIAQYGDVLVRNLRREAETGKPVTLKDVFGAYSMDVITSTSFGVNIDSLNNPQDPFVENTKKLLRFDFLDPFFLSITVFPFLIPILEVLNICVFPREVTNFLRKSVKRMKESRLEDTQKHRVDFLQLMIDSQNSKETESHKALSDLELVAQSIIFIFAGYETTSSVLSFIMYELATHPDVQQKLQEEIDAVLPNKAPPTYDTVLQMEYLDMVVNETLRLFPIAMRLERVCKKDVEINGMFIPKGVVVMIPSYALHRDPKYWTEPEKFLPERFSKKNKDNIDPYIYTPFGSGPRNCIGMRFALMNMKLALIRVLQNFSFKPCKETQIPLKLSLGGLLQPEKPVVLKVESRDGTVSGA
Outline: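 Luminescent readout of luciferin produced by CYP3A4 (20 nM) dealkylation of Luciferin-PPXE, 25 uM (its KM). NADPH-driven reaction ran 60 min at RT after 10 min compound preincubation; data scaled to 57 uM ketoconazole as 100% inhibition.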

[3] = Confirmation and Secondary Assay for Modulators of Hemoglobin Beta Chain Splicing at IVS2 654 locus (AID 910);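 note: HeLa cells stably carrying EGFP split by mutant beta-globin IVS2-654 intron; % of control where 0% means no effect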
Outline: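 HeLa cells stably expressing EGFP interrupted by β-globin IVS2-654 intron, seeded overnight in Opti-MEM/2% FCS, then treated 2 days at 37 °C. Restored splicing read as total peak GFP intensity per well by laser scanning cytometry (488 nm excitation, 500–520 nm emission); 500 nM antisense PNA as control.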

[4] = Cell Viability - LYMP2-001 (AID 921);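 note: 0% = DMSO only and full inhibition = tetraoctylammonium bromide control wells; nearly all actives have a fitted effect of over 70% in size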
Outline: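 Human lymphoblastoid LYMP2-001 cells, 2500 per well, in complete medium, treated 24 h at 37 C. Viability from cellular ATP by CellTiter-Glo luminescence; AC50 from Hill-equation fits of qHTS concentration-response.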

[5] = Confirmation and Secondary Assay for Modulators of Hemoglobin Beta Chain Splicing at IVS2 705 locus (AID 930);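 note: HeLa cells stably expressing the EGFP-705 splicing reporter; GFP fluorescence per well restored by corrected splicing of the IVS2-705 intron in EGFP; % of control where 0% means no effect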
Outline: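 HeLa EGFP-705 reporter; 500 cells/well, o/n 37C 5% CO2; cpd 2 d; 488 ex/500-520 em laser scan; total peak GFP intensity/well. Ref: 500 nM […] antisense PNA.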

[6] = MultiTox-Fluor Cytotoxicity Assay - LYMP1-001 - Dead Cells (AID 946);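 note: 0% = DMSO and 100% = tetraoctylammonium bromide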
Outline: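 In this qHTS, 15 uM tetraoctylammonium bromide defined 100% and DMSO defined basal activity. Lymphoblastoid cells (LYMP1-001, 2500 per well) received compound for 16 hr at 37 C before a fluorogenic dead-cell substrate readout at 485/520 nm.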

[7] = Cell Viability - LYMP1-002 - Assay at 16 hr (AID 948);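 note: 0% = DMSO alone and full effect = 92 µM tetraoctylammonium bromide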
Outline: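 LYMP1-002 human lymphoblastoid cells, 2500/well, were treated with compounds for 16 hr at 37 C in complete medium. Viability was read as intracellular ATP by CellTiter-Glo luminescence, and AC50 was derived from a Hill fit to concentration-response data.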

[8] = MultiTox-Fluor Cytotoxicity Assay - LYMP1-002 - Live Cells (AID 955);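 note: cells exposed to compound for 16 hours; % is set by controls: 0 for no effect and ±100 for the full control effect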
Outline: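 Cells were seeded at 2500 per well and incubated 5 hr. Compounds were then added for 16 hr at 37 C, followed by MultiTox-Fluor reagent for 60 min at room temperature and fluorescence reading of viable-cell protease signal.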

[9] = MultiTox-Fluor Cytotoxicity Assay - LYMP1-002 - Dead Cells (AID 960);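 note: cells exposed to compound for 16 h at 37 °C; 0% = DMSO and 100% = tetraoctylammonium bromide; nearly all actives have a fitted effect of over 60% in size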
Outline: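 Cells were plated, rested 5 hr, then treated with compound dilution series for 16 hr at 37 C. After adding substrate reagent and 60 min at room temperature, dead-cell protease fluorescence gave concentration-response curves fitted by the Hill equation.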

[10] = MultiTox-Fluor Cytotoxicity Assay - LYMP1-003 - Dead Cells (AID 961);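 note: cells exposed to compound for 16 h at 37 °C; 0% = DMSO and 100% = tetraoctylammonium bromide; nearly all actives have a fitted effect of over 70% in size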
Outline: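 Acute toxicity is scored as increased dead-cell protease activity in human lymphoblastoid LYMP1-003 cells after 16 h compound exposure in complete culture medium. Activity is normalized to DMSO basal and 15 uM tetraoctylammonium bromide as full response.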

[11] = MultiTox-Fluor Cytotoxicity Assay - LYMP1-003 - Live Cells (AID 962);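 note: cells exposed to compound for 16 hours at 37 °C; 0% = DMSO only and full loss = 92 µM tetraoctylammonium bromide; cytotoxic hits lower the live-cell protease signal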
Outline: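 Acute cytotoxicity is scored as a drop in live-cell protease activity in human lymphoblastoid LYMP1-003 cells after 16 hr compound exposure at 37 C. AC50 values come from Hill-equation modelling of concentration-response data.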

[12] = Cell Viability - LYMP1-003 - Assay at 40 hr (AID 964); note: % is set by controls: 0 for no effect and ±100 for the full control effect; nearly all actives have a fitted effect of over 60% in size
Outline: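 Luminescent ATP signal (CellTiter-Glo) served as the viability read-out after 40 hr compound treatment of human lymphoblastoid LYMP1-003 cells at 37 C. Decreases in ATP were fitted with the Hill equation to give AC50.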

[13] = Cell Viability - LYMP2-003 (AID 965);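 note: cells exposed to compounds for 24 h before reading; 0% = DMSO only and full effect = 92 µM tetraoctylammonium bromide; nearly all actives have a fitted effect of over 50% in size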
Outline: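 Human lymphoblastoid LYMP2-003 cells, 2500/well, exposed to compounds for 24 h at 37 C in complete medium. Viability read as intracellular ATP by CellTiter-Glo luminescence; AC50 from Hill-equation fits of qHTS concentration-response data.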

[14] = Cell Viability - LYMP2-004 (AID 966);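 note: plate controls were DMSO only for no effect and tetraoctylammonium bromide control for full effect; nearly all actives have a fitted effect of over 65% in size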
Outline: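 qHTS cytotoxicity: human lymphoblastoid line, 24 hr compound treatment, 37 C, complete medium. Viability read as cellular ATP via luciferase luminescence; tetraoctylammonium bromide served as positive control.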

[15] = Cell Viability - LYMP2-005 (AID 967);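 note: plate controls were DMSO only for no effect and 92 µM tetraoctylammonium bromide control for full effect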
Outline: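 Human lymphoblastoid LYMP2-005 cells, 2,500 per well in complete medium, rested 5 h at 37C then compound-treated 24 h at 37C. Intracellular ATP read by CellTiter-Glo luminescence after 30 min at room temperature; AC50 from Hill-equation fits of concentration-response data.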

[16] = Cell Viability - LYMP2-009 (AID 968);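 note: 0% = DMSO alone and the full-kill end = tetraoctylammonium bromide at 92 µM; nearly all actives have a fitted effect of over 55% in size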
[17] = Cell Viability - LYMP2-011 (AID 969);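 note: 0% = DMSO only and full inhibition = 92 µM tetraoctylammonium bromide; nearly all actives have a fitted effect of over 60% in size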
Outline: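 In this qHTS cytotoxicity format, compounds are tested across concentrations on human lymphoblastoid cells in complete medium for 24 hours at 37 C. Viability is taken as cellular ATP measured by luciferase luminescence.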

[18] = Cell Viability - LYMP2-013 (AID 970);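 note: 0% = DMSO only and full inhibition = tetraoctylammonium bromide control; nearly all actives have a fitted effect of over 55% in size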
Outline: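 Cytotoxicity is scored as a concentration-dependent drop in intracellular ATP in human lymphoblastoid cells after 24 hr compound exposure at 37 C. ATP is quantified by luciferase luminescence, and AC50 values come from Hill-equation modeling.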

[19] = Cell Viability - LYMP2-015 (AID 971);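 note: 0% = DMSO only and full effect = 92 µM tetraoctylammonium bromide; nearly all actives have a fitted effect of over 55% in size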
Outline: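 Cells are seeded at 2500 per well and incubated 5 hr at 37 C. Compounds are added across a concentration series for 24 hr at 37 C. CellTiter-Glo is added, and luminescence is read after 30 min at room temperature.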

[20] = Cell Viability - LYMP2-017 (AID 972); note: % is set by controls: 0 for no effect and ±100 for the full control effect; nearly all actives have a fitted effect of over 55% in size
Outline: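 Cytotoxicity is scored as a concentration-dependent drop in cellular ATP in a human lymphoblastoid line after 24 hr treatment at 37 C. Values are AC50s from Hill-equation modelling.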

[21] = Cell Viability - LYMP2-019 (AID 973)
Outline: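 Cytotoxicity is scored as a concentration-dependent drop in cellular ATP after cells (2500/well) receive compound for 24 hr at 37 C. Tetraoctylammonium bromide serves as positive control.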

[22] = Cell Viability - LYMP2-021 (AID 974)
Outline: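 Loss of cellular ATP, measured with a luciferase-based CellTiter-Glo readout, serves as the toxicity signal in human lymphoblastoid cells treated for 24 hours at 37 C. Potency is reported as AC50 from a standard Hill model.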

[23] = Cell Viability - LYMP2-023 (AID 975)
Outline: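 Steps: seed 2500 human lymphoblastoid cells per well, incubate 5 hr at 37 C, add compound for 24 hr at 37 C, add CellTiter-Glo, hold 30 min at room temperature, read luminescence. AC50 derived by Hill modelling.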

CCCCOC(=O)c1ccccc1C(=O)OCCCC
inactive: caspase-3 activation [1] -0.0975% [at 91.7 µM] | Potency [2] | Potency [3] | Potency [4] | Potency [5] | Potency [6] | Potency [7] | outcome [8] | Potency [9] | Potency [10] | Potency [11] | Potency [12] | Potency [13] | Potency [14] | Potency [15] | Potency [16] | Potency [17] | Potency [18] | Potency [19] | Potency [20] | Potency [21] | Potency [22] | Potency [23]
